Hits are enriched below; roughly 2.5% of the tested compounds scored in any of these assays.
D2 PAM-1 – human D2 receptor positive allosteric modulation | P14416 | DiscoveRx D2 beta-arrestin cells, luminescence, 90 min; 100% = 57 uM dopamine signal | potentiation, % (no concentration beside the values) | 360,000 compounds, 0.23% hits | AID 624464; in the data active = potentiation above about 50%; inconclusive = mostly about 30% to 49%
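D2 cells co-treated with compound plus 50 nM dopamine (EC20) for 90 min at 37 deg C to detect potentiation. Beta-arrestin recruitment was read as enzyme-fragment luminescence after 1 h at ambient temperature. Full response was set by 57 uM dopamine.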
D2 PAM-2 – D2 dopamine receptor (human) potentiation | P14416 | HEK293 T-REx D2, calcium flux, EC20 dopamine potentiation | potentiation, % at 10 µM | 340,000 compounds, 0.34% hits | AID 485347;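 active = potentiation over 3 SD above the plate norm, cut at about 30% in these data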; note: 0% is about no effect
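Calcium flux readout, no-wash dye, 1 read/s. Inducible HEK293 Trex D2 line, overnight 30 C. Compound alone 180 s (agonist flags), then EC20 dopamine, another 180 s to score potentiation.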
D2 antag – antagonists of human D2 dopamine receptor | P14416 | HEK293 TREx D2 cells, calcium flux, dopamine EC80 | inhibition, % at 10 µM | 340,000 compounds, 2% hits | AID 485344; in the data active = inhibition above about 30%; inactive = below that, where a call was filed; note: 0% is about no effect
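Read-out: kinetic calcium fluorescence (1 cycle/s) in inducible HEK293 T-REx D2 cells after an EC80 dopamine addition that followed 180 s compound preincubation. Loss of the dopamine response indicates antagonism.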
D2 ag-1 – activates the human D2 dopamine receptor; DiscoveRx PathHunter D2 beta-arrestin, luminescence, 90 min; 100% = 57 uM dopamine signal; activation, % (test concentration not listed); 360,000 compounds, 0.084% hits; P14416; in the data active = activation above about 40%; inconclusive = between about 15% and that limit
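DiscoveRx PathHunter D2 beta-arrestin cells (2,100/well) attached overnight, then compound-stimulated 90 min at 37 C in HBSS/10 mM HEPES/0.1% Tween-20 buffer; beta-galactosidase complementation read by luminescence after 1 h at ambient temperature. Dopamine 57 uM final (EC100) as control.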
Apoferritin bind – binds horse apoferritin like a general anesthetic. P02791. apoferritin/1-aminoanthracene competitive binding, fluorescence. Potency, µM (titrated, usually from 77.5 µM), without a hit: at the top dose activity change, negative = displacement, actives largely listed as inhibitors. 350,000 compounds, 0.074% hits; note: potency is the fitted concentration of half-maximal effect; % is set by controls: 0 for no effect and ±100 for the full control effect; nearly all actives have a fitted effect of over 20% in size
Target sequence (P02791 2-175 limits assumed): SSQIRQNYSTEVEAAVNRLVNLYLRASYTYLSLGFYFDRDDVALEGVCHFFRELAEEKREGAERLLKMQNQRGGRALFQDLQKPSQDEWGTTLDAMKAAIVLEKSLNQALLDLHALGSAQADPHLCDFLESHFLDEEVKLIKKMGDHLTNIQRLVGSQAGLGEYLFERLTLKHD
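Horse-spleen apoferritin (10 uM) in 50% saturated 1-aminoanthracene in PBS was incubated 10 min at room temperature with compound. Fluorescence (ex 380, em 535 nm) was normalized to free and bound 1-AMA, with concentration-response fitted by a four-parameter Hill equation.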
D2 ag-2 – agonists of human D2 dopamine receptor. P14416. HEK293 T-REx D2 cells, calcium flux agonist mode. activation, % at 2 µM. 340,000 compounds, 0.53% hits;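 active = activation over 3 SD above normal in the single-dose calcium agonist read, cut at about 30% in these data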; note: 0% is about no effect
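Agonism is scored from calcium flux in a force-coupled, inducible HEK293 cell line expressing D2, read kinetically for 180 s after compound addition against dopamine controls.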
D3 ag – D3 receptor agonism confirmed, beta-arrestin readout. Potency, µM (top dose mostly 76.9 µM), without a hit: top-dose activation, actives largely listed as activators. shares compounds with D2 ag-2. AID 720506. DiscoveRx D3 beta-arrestin cells, luminescence, 90 min. 2,300 compounds, 4% hits;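 note: potency is the fitted concentration of half-maximal effect; 100% = dopamine control response; nearly all actives have a fitted effect of over 70% in size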
Target sequence (P35462 whole entry, looked up): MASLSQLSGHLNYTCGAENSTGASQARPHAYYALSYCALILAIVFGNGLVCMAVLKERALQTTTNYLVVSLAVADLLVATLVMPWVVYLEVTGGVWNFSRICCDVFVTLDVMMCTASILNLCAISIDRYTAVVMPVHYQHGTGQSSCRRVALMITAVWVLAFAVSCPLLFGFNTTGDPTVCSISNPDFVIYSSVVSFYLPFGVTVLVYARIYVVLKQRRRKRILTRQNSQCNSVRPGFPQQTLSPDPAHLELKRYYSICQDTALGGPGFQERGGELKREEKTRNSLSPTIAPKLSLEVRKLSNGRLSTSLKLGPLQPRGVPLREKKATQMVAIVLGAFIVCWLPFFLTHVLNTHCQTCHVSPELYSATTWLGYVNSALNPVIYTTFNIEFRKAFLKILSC
D2 ag-3 – D2 receptor agonism, beta-arrestin counterscreen; Potency, µM (highest dose often 76.9 µM), for inactives: at the top dose activation, actives largely listed as activators; 2,300 compounds, 5.9% hits; shares compounds with D2 ag-2; DiscoveRx PathHunter D2 beta-arrestin, luminescence, 90 min; response scale: percent relative to full dopamine signal; AID 720507; note: potency is the fitted concentration of half-maximal effect; % of control where 0% means no effect; nearly all actives have a fitted effect of over 70% in size
Numbers without * were called inactive; ? = inconclusive; / = no result shown. Unless noted, calls come from the whole dose curve; as a rule, active = well fitted curve in the direction sought with a large enough effect; inconclusive = small, poorly fitted or top-dose-only effect, or another doubt; inactive = no such curve, though single readings can be large; an effect the other way counts as inactive or inconclusive.

SMILES	D2 PAM-1	D2 PAM-2	D2 antag	D2 ag-1	Apoferritin bind	D2 ag-2	D3 ag	D2 ag-3
COCCC(=O)N1CCC(Oc2ccc(C(=O)NCc3csc(C)n3)cc2)CC1	-4	-2	13	-1	-2%	-2	/	/
CCC(=O)N1c2ccc(S(=O)(=O)N3CCN(CC)CC3)cc2CC1C (stereo unspecified)	-9	-16	39*	7	-9%	48*	-7%	28%
C=CCNC(=S)NCc1ccccc1	-10	2	-3	-4	4%	-1	/	/
Cc1ccc(SCC(=O)Nc2ccccc2N2CCOCC2)cc1	-4	7	-11	5	-4%	/	/	/
CCOc1ccc(C(=O)O/N=C(\N)c2ccccn2)cc1OCC	12	12	23	9	-3%	0	/	/
OC1OC[C@H](O)[C@H](O)[C@H]1O (stereo partly specified)	/	/	/	/	6%	/	/	/
COCCn1c(SCC(=O)Nc2sc(C)c(C)c2C#N)nnc1-c1ccc(OC)cc1	-4	-23	4	1	?	-2	/	/
CC1(C)CC(=O)N(CC(=O)NC2CCCC2)c2ccccc2S1(=O)=O	-2	-1	4	-2	0%	2	/	/
Cc1ccccc1C(=O)O/N=C(\c1ccccc1)c1ccccn1	13	-24	72*	?	-5%	77*	?	?
CCCS(=O)(=O)Nc1ccc(-c2ccc3nnc(C)n3n2)cc1	/	-4	-4	/	-15%	0	/	/
O=C(NCCCN1CCCC1=O)c1ccc(NS(=O)(=O)c2ccc(F)cc2)cc1	-4	4	-4	4	/	2	-9%	-2%
CC(=O)N1CCN(S(=O)(=O)c2cccc(C(=O)OCC(=O)N(CCC#N)c3ccc(F)cc3)c2)CC1	-4	14	7	-3	/	0	-8%	-4%
O=C(NCc1ccco1)C1CC(=O)N(c2cccc(Cl)c2)C1 (stereo unspecified)	-2	-14	-4	2	1%	0	/	/
O=S(=O)(NC1CC1)c1ccc(S(=O)(=O)N(Cc2ccccn2)C2CC2)cc1	-10	-2	0	-1	-5%	0	/	/
Cc1ccc(SCC(=O)Nc2cccc(C)c2)cc1	-9	-17	-6	-2	-20%	0	/	/
O=C(Cc1ccc(NC(=O)C2CCCN(C(=O)C3CC3)C2)cc1)Nc1cccc(C(=O)N2CCCC2)c1 (stereo unspecified)	/	/	/	0	/	/	/	/
CC(C)OCCCn1c(=O)c2ccccc2n2c(CCC(=O)N3CCN(c4ccccn4)CC3)nnc12	1	-16	25	13	-10%	67*	-2%	4%
CCCC1(c2ccccc2)NC(=O)N(CC(=O)NCc2ccc(C)cc2)C1=O (stereo unspecified)	-4	/	/	0	2%	/	/	/
CN(CCOc1cccc2ccccc12)Cc1ccccc1	0	-29	/	?	-9%	/	8%	16%
O=C(COc1ccc(F)cc1)NCCCn1ccnc1	1	9	5	-4	1%	0	/	/
CCOc1ccc(N2C(=O)c3cccnc3C2Nc2ccc(F)cc2)cc1 (stereo unspecified)	-9	5	7	-3	?	-2	/	/
COc1cccc(-c2ccc3ncnc(NCc4cccs4)c3c2)c1	/	-11	-17	/	-11%	0	/	/
COc1ccc2sc(-c3ccccc3OC)c(-c3ccc(OC)c(F)c3)c2c1	-6	-34	3	-1	/	48*	-6%	-2%
Cc1ccc(C(=O)NNC(=O)Cn2nnc3ccccc32)cc1	-4	-1	-4	-1	-10%	1	/	/
COc1ccc(-c2nnc(-c3cc(OC)c(OC)c(OC)c3)o2)cc1OC	4	5	-10	0	-7%	0	/	/
SMILES	D2 PAM-1	D2 PAM-2	D2 antag	D2 ag-1	Apoferritin bind	D2 ag-2	D3 ag	D2 ag-3
O=C(NCCN1CCN(c2ccccc2)CC1)Nc1cccc(Cl)c1	-8	-30	73*	?	-13%	75*	?	21%
CC1(C)Cc2c(c(N3CCOCC3)nc3sc(-c4ccc(C(=O)O)o4)c(N)c23)CO1	10	2	-23	2	139%	0	/	/
C=C(C)C(=O)Nc1nnc(-c2ccccc2C)s1	-23	10	52*	-1	-13%	0	-5%	-4%
COC(=O)CN1C(c2cccc(Cl)c2)=Nc2ccc(Cl)cc2C1c1ccccc1 (stereo unspecified)	-36	-13	21	-2	1%	-2	/	/
COc1ccc(Cn2c(=O)n(-c3ccc(C)cc3)c(=O)c3c2c2cc(C)ccc2n3C)cc1	/	6	/	/	-4%	0	/	/
Cc1cccc(-n2c(N)c(-c3nc4ccccc4n3C)c3nc4ccccc4nc32)c1	-10	18	-5	-4	4%	12	/	/
CCC(C)NCCCCOc1cc(C)cc(C(C)C)c1 (stereo unspecified)	-12	-28	-29	-4	-8%	0	/	/
O=C(c1noc2c1CCCC2)N1CCCC(N2CCN(c3ccccc3F)CC2)C1 (stereo unspecified)	-20	-14	15	2	-8%	41*	1%	6%
CC(=O)Nc1cccc(NC(=O)CSc2nc(C3CC3)nc3ccccc23)c1	-2	-7	34*	1	8%	0	29%	14%
Cc1ccc(NC(=O)c2nc(S(=O)(=O)Cc3ccccc3C)ncc2Cl)cc1C	-12	-2	34*	-6	-23%	0	-19%	-10%
Cc1ccc(CN2CCN(c3ccccc3)CC2)o1	2	-11	70*	?	-7%	49*	24%	?
Cc1c(N/C(=N/S(=O)(=O)c2cc([N+](=O)[O-])ccc2Cl)c2ccccc2)c(=O)n(-c2ccccc2)n1C	7	21	-19	3	-10%	0	/	/
CC(=O)N1CCc2cc(S(=O)(=O)NCCCN3CCN(Cc4ccccc4)CC3)ccc21	-14	-22	44*	0	-4%	42*	-7%	7%
